In PubChem BioAssay (NCATS):
Inconclusive results are not listed. A call without a number means that no potency is given here. Where a structure was tested more than once in an assay, its records may differ in their call. Calls of active or inactive are those of the source. Calls follow the shape of the dose curve; as a rule, active = well fitted curve in the direction sought with a large enough effect; inconclusive = small, poorly fitted or top-dose-only effect, or another doubt; inactive = no such curve, though single readings can be large; an effect the other way counts as inactive or inconclusive.

Legend:
[1] = qHTS assay to identify small molecule inhibitors of chordoma cells - UCH-1 (AID 1259355); conditions: UCH-1 chordoma viability, CellTiter-Glo, 48 h, combination, with auranofin plus four topoisomerase inhibitors; series mostly up to 46.1 µM; also: nearly all actives have a fitted effect of over 55% in size
Outline: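 Cells (800/well) were seeded and left overnight at 37 C, 5% CO2, then treated with drugs at 15 concentrations plus a combination mix of auranofin, camptothecin, doxorubicin, rubitecan and topotecan. Viability after 48hr was read by CellTiter-Glo luminescence.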

[2] = qHTS assay to identify small molecule inhibitors of chordoma cells - UCH-2 (AID 1259356); conditions: UCH-2 chordoma viability, CellTiter-Glo ATP luminescence, 48 h; series mostly up to 46.1 µM
[3] = P-glycoprotein substrates identified in KB-8-5-11 adenocarcinoma cell line, qHTS therapeutic library screen (AID 1346987); conditions: KB-8-5-11 (P-gp overexpressing) viability, CellTiter-Glo, 72 h; series mostly up to 44.5 µM; also: nearly all actives have a fitted effect of over 65% in size
Outline: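 KB-8-5-11, a colchicine-selected P-gp-overexpressing KB-3-1 subline, was grown without colchicine for the assay. Cells were seeded at 500 cells/well, dosed in concentration-response and incubated 72 h at 37 degree C, 5% CO2. Viability was read by CellTiter-Glo luminescence.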
Potency is read from the fitted curve at half-maximal effect.

Row | Molecule | Potency [1] | Potency [2] | Potency [3] | activity, negative = inhibition [1]
1 | C=CC[N+]1([C@H]2C[C@H]3[C@@H]4CC[C@H]5C[C@H](O)[C@@H](N6CCOCC6)C[C@]5(C)[C@H]4CC[C@]3(C)[C@H]2OC(C)=O)CCCC1 | inactive | inactive | inactive | 
2 | C[S+](C)CCC(N)C(=O)O (stereo not given) | inactive | inactive | inactive | 
3 | CCN1\C(=C/C=C/C=C/c2sc3ccccc3[n+]2CC)Sc2ccccc21 | 14.1 µM (active) | 18.3 µM (active) | 16.4 µM (active) | 
4 | H-RKDVY-OH | inactive | inactive | inactive | 
5 | COc1ccc2c(=O)c(C)c(-c3ccccc3)oc2c1CN(C)C | inactive | inactive | inactive | 
6 | CC/C=C\C/C=C\C/C=C\C/C=C\C/C=C\C/C=C\CCC(=O)O | inactive | inactive | inactive | 
7 | CC[C@H]1OC(=O)C[C@@H](O)[C@H](C)[C@@H](O[C@@H]2O[C@H](C)[C@@H](O[C@H]3C[C@@](C)(O)[C@@H](O)[C@H](C)O3)[C@H](N(C)C)[C@H]2O)[C@@H](CC=O)C[C@@H](C)C(=O)/C=C/C(C)=C/[C@@H]1CO[C@@H]1O[C@H](C)[C@@H](O)[C@@H](OC)[C@H]1OC | inactive | inactive | inactive | 
8 | FC(F)OC(Cl)C(F)(F)F (stereo not given) | inactive | inactive | inactive | 
9 | CC(C)(C)c1ccc(CN2CCN(C(c3ccccc3)c3ccc(Cl)cc3)CC2)cc1 (stereo not given) | inactive | inactive | 23.1 µM (active) and inactive | 
10 | CC(C)C[C@H](NC(=O)[C@@H](Cc1c[nH]c2ccccc12)NC(=O)[C@H](Cc1ccc(O)cc1)NC(=O)[C@H](CO)NC(=O)[C@H](Cc1c[nH]c2ccccc12)NC(=O)[C@H](Cc1cnc[nH]1)NC(=O)[C@@H]1CCC(=O)N1)C(=O)N[C@@H](CCCN=C(N)N)C(=O)N1CCC[C@@H]1C(=O)NCC(N)=O | inactive | inactive | inactive | 
11 | CC1=CCC2CC1C2(C)C (stereo not given) | inactive | inactive | inactive | 
12 | CCCCCCCCCCCCCCCCCCOCC(COP(=O)([O-])OCC[N+](C)(C)C)OC (stereo not given) | inactive | inactive | inactive | 
13 | CCN(CC)C(=O)[C@]1(c2ccccc2)C[C@@H]1CN | inactive | inactive | inactive | 
14 | CO/N=C(\C(=O)N[C@@H]1C(=O)N2C(C(=O)O)=C(CSc3nc(C)c(CC(=O)O)s3)CS[C@H]12)c1csc(N)n1 | inactive | inactive | inactive | 
15 | CC1CCC(NC(=O)N(CCCl)N=O)CC1 (stereo not given) | inactive | inactive | inactive | 
16 | Cc1nc(NS(=O)(=O)c2ccc(N)cc2)nc(C)c1Br | inactive | inactive | inactive | 
17 | CC(=O)[O][Al][O]C(C)=O | inactive | inactive | inactive | 
18 | O=P(O)(O)OP(=O)(O)OP(=O)(O)O | inactive | inactive | inactive | 
19 | CCN1C(=O)NC(c2ccccc2)C1=O (stereo not given) | inactive | inactive | inactive | 
20 | O.O.O.O.O.O.O.O=S(=O)([O-])[O-].[Co+2] | inactive | inactive | inactive | 
21 | NCC[C@H](O)C(=O)N[C@@H]1C[C@H](N)[C@@H](O[C@H]2O[C@H](CN)[C@@H](O)[C@H](O)[C@H]2O)[C@H](O)[C@H]1O[C@H]1O[C@H](CO)[C@@H](O)[C@H](N)[C@H]1O | inactive | inactive | inactive | 
22 | O=C1NCCN1c1ncc([N+](=O)[O-])s1 | inactive | inactive | inactive | 
23 | C[C@]12CCC(=O)C[C@@H]1CC[C@@H]1[C@@H]2CC[C@]2(C)C=CC[C@@H]12 | inactive | inactive | inactive | 
24 | CC(C)(Oc1ccc(C2CCCc3ccccc32)cc1)C(=O)O (stereo not given) | inactive | inactive | inactive | 
25 | O=C(O)c1cc(O)c2c(c1)[C@H]([C@H]1c3cc(C(=O)O)cc(O)c3C(=O)c3c(O[C@@H]4O[C@H](CO)[C@@H](O)[C@H](O)[C@H]4O)cccc31)c1cccc(O[C@@H]3O[C@H](CO)[C@@H](O)[C@H](O)[C@H]3O)c1C2=O | inactive | inactive | inactive | 
26 | Cc1cc(C)c(NC(=O)C[C@H](CC(=O)O)c2cccc3ccccc23)c(C(=O)N2CCC3(CCCC3)CC2)c1 |  | inactive | inactive | -1.62% [at 1.88 µM] (inactive)
27 | OCl | inactive | inactive | inactive | 
28 | CC[C@@H](C)[C@H](N)C(=O)O | inactive | inactive | inactive | 
29 | Cc1cccc(C)c1NC(=O)NC1=CCCN1C | inactive | inactive | inactive | 
30 | CC(C)[C@H](N)C(=O)OCC(CO)OCn1cnc2c(=O)[nH]c(N)nc21 (stereo not given in full) | inactive | inactive | inactive | 
